Potency and outcome data for seven compounds are collected here from PubChem BioAssay (Tox21).

Inconclusive results are not listed. Active and inactive are the calls of the source. Unless noted, the call rests on the fitted dose curve; in most records, active means well fitted curve in the direction sought with a large enough effect in the repeat runs; inconclusive means weak or mixed curves; inactive means no such curve, though single readings can be large; an effect the other way counts as inactive or inconclusive.

A short description of assay [1]: qHTS assay to identify small molecule antagonists of the estrogen related receptor (ERR) signaling pathway from Tox21 library - cell viability counter screen (AID 1224834). Further: nearly all actives have a fitted effect of over 30% in size. Summed up: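 Viability readout (CellTiter-Fluor fluorescence, 30 min at 37 C) multiplexed with the ERR assay; cells treated 17.5 h at 37 C with compounds delivered in DMSO.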
(Quantitative high-throughput screening tests each substance at several concentrations.)

Assay [2] addresses Luciferin 4-monooxygenase (Photinus pyralis) (UniProt P08659). Description: qHTS assay to identify small molecule inhibitors of firefly luciferase (AID 1224835). Further: nearly all actives have a fitted effect of over 25% in size. Further: potency means the concentration at half of the fitted maximal effect. In short, it runs like this:
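Inhibition of purified Photinus luciferase is measured by luminescence. Substrate levels (D-luciferin, ATP) sit at their KM values. Each compound is tested in a concentration series.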

The nature of assay [3]: qHTS assay to identify small molecule agonists of the constitutive androstane receptor (CAR) signaling pathway - cell viability counter screen (AID 1224836). Further: series mostly up to about 92 µM; nearly all actives have a fitted effect of over 45% in size. Summed up:
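Counter screen multiplexed with the CAR reporter readout: HepG2 cells co-transfected with hCAR and the CYP2B6-2.2kb construct receive a 15-concentration compound series and 0.75 uM PK11195 (final), then CellTiter-Fluor fluorescence is read after 23 h.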

A short description of assay [4]: qHTS assay to identify small molecule antagonists of the constitutive androstane receptor (CAR) signaling pathway - cell viability counter screen (AID 1224837). Further: series mostly up to about 92 µM; nearly all actives have a fitted effect of over 45% in size. Summed up:
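Fluorescence from CellTiter-Fluor served as the viability signal. Human hepatoma HepG2 cells stably bearing hCAR and CYP2B6-2.2kb received compound plus CITCO (50 nM final) for 23 hr.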

In assay [5] the target is Nuclear receptor subfamily 1 group I member 3 (Homo sapiens) (UniProt Q14994). Description: qHTS assay to identify small molecule agonists of the constitutive androstane receptor (CAR) signaling pathway (AID 1224839). Further: series mostly up to about 92 µM; nearly all actives have a fitted effect of over 15% in size. In short, it runs like this: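 A 15-concentration quantitative screen uses HepG2 cells co-transfected stably with human CAR and CYP2B6-2.2kb reporter. Treatment lasts 24 h with 0.75 uM PK11195 final present; ONE-Glo luminescence is the signal.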
Nuclear receptor subfamily 1 group I member 3 (Homo sapiens), sequence (Q14994 whole entry, looked up): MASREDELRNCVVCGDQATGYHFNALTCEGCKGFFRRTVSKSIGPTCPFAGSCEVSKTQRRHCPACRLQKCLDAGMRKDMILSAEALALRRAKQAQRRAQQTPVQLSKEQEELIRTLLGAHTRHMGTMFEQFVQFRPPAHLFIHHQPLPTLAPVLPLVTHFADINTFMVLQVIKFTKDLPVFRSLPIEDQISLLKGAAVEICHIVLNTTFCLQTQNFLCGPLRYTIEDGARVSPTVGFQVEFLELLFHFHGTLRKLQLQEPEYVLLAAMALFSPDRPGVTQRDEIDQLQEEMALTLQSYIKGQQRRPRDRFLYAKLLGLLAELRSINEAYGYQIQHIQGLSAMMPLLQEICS

The nature of assay [6]: qHTS assay to identify small molecule antagonists of the estrogen related receptor signaling pathway with the pleiotropic PPARgamma coactivator (PGC) from Tox21 10K library - cell viability counter screen (AID 1224840; active means well fitted cell-killing curve with a large enough effect in the repeat runs, not every such curve was filed as active; further: nearly all actives have a fitted effect of over 40% in size). Summed up: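 Compounds in DMSO, alongside positive and negative controls, were pinned onto PGC/ERR cells (2,000 per well). Exposure lasted 17.5 hours at 37 C, followed by a 30-minute CellTiter-Fluor incubation and fluorescence reading.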

Assay [7] can be described thus: qHTS assay to identify small molecule agonists of the estrogen related receptor signaling pathway with the pleiotropic PPARgamma coactivator (PGC) from Tox21 10K library (AID 1224842). Further: nearly all actives have a fitted effect of over 15% in size. Summed up: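 Luminescence from One-Glo (30 min, room temperature) measured after PGC/ERR cells had 18 h at 37 C with pinned compound (23 nL in DMSO). Cells had been seeded at 2,000 per well and pre-incubated 6 h.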

In assay [8] the target is Thyrotropin receptor (Homo sapiens) (UniProt P16473). Description: qHTS assay to identify small molecule agonists of the thyroid stimulating hormone receptor (TSHR) signaling pathway (AID 1224843; calls by dose curve; further: nearly all actives have a fitted effect of over 45% in size). In short, it runs like this: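 HEK293 cells stably bearing the thyrotropin receptor were plated at 800 cells/well and challenged with compound (30 min, RT). Accumulated cAMP was quantified via cAMP-d2 competing for cryptate-tagged antibody.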
Thyrotropin receptor (Homo sapiens), sequence (P16473 whole entry, looked up): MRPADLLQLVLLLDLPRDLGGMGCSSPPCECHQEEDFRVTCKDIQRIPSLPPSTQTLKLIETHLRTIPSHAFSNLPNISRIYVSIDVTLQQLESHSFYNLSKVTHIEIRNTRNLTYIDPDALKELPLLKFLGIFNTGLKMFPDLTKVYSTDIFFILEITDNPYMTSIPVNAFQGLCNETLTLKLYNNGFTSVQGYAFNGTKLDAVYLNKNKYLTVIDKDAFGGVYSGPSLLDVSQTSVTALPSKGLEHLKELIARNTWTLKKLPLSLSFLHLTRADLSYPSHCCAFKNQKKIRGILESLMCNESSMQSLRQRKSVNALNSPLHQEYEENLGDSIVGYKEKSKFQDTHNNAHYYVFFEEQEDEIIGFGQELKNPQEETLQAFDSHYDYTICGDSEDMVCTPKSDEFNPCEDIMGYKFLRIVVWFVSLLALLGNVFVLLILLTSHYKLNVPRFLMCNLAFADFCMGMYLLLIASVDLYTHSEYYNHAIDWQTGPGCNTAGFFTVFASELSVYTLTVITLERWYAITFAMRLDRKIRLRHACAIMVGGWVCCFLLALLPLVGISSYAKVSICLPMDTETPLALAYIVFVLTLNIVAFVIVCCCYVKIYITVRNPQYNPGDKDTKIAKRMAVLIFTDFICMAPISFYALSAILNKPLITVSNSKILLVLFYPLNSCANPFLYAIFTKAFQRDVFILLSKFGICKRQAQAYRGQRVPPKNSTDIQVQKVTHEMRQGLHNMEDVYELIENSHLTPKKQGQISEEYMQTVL

Assay [9] can be described thus: qHTS assay to identify small molecule agonists of H2AX (AID 1224845; active means well fitted activation curve with a large enough effect in the signal ratio in the repeat runs, not every such curve was filed as active; the % refers to the signal ratio). Summed up: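 Phospho-H2AX Ser139 measured by HTRF (ex 320 nm; em 665 and 620 nm) after 24 hr antibody incubation. Compounds, 15 concentrations, 0.76% DMSO, were applied to CHO-K1 cells for 3hr at 37C before lysis.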
A short description of assay [10]: qHTS assay to identify small molecule agonists of H2AX - cell viability counter screen (AID 1224847; calls by dose curve; further: top concentration of the series differs between compounds; nearly all actives have a fitted effect of over 30% in size). Summed up: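 We seed wild-type CHO-K1 cells overnight, treat them for 3 hr at 37C with compounds in 15-concentration series, and quantify remaining viability by CellTiter-Glo luminescence.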
Assay [11] can be described thus: qHTS assay to identify small molecule antagonists of the estrogen related receptor (ERR) signaling pathway from Tox21 library (AID 1224848). Further: nearly all actives have a fitted effect of over 50% in size. In short, it runs like this: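 Reading was by luminescence 30 min after ONE-Glo addition. Before that, ERR cells at 2,000 per well had rested 6 h at 37 C/5% CO2 and then received pin-tooled compounds in DMSO for 18 h at 37 C.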

Assay [12] is described as follows: qHTS assay to identify small molecule agonists of the estrogen related receptor (ERR) signaling pathway from Tox21 library (AID 1224849; calls by dose curve; further: nearly all actives have a fitted effect of over 15% in size). Summed up:
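We plated ERR reporter cells, waited 6 h, added compounds in DMSO by pin tool and incubated them 18 h at 37 C. ONE-Glo was then added and luminescence read after 30 min.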

The nature of assay [13]: qHTS RealTime-Glo MT Cell Viability Assay in HepG2 cells - 24 hour (AID 1224867). Further: nearly all actives have a fitted effect of over 50% in size. In short, it runs like this:
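Cell number in HepG2 cultures estimated from NanoLuc luminescence generated by metabolic reduction of a prosubstrate by living cells. The homogeneous, nonlytic format allowed repeated reads at 0, 8, 16, 24, 32 and 40 h of compound exposure.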

A short description of assay [14]: qHTS RealTime-Glo MT Cell Viability Assay in HEK293 cells - 32 hour (AID 1224868). Further: top concentration of the series differs between compounds; nearly all actives have a fitted effect of over 50% in size. In short, it runs like this: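 Homogeneous bioluminescent viability format in HEK293 cells (600 cells/well). Following 5 h at 37 C/5% CO2, 23 nL compound was pintooled; the signal was measured repeatedly during 40 h incubation.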
Assay [15] can be described thus: A CellTox Green Cytotoxicity Assay to monitor cytotoxicity in HEK293 cells - 0 hour (AID 1224869). Further: nearly all actives have a fitted effect of over 50% in size. In short, it runs like this:
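Each value comes from one timepoint of a single continuous run in which HEK293 cells with CellTox Green were exposed to compound for up to 40 h at 37 C, dye fluorescence rising with cell death.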

Assay [16] in a line: qHTS RealTime-Glo MT Cell Viability Assay in HepG2 cells - 40 hour (AID 1224870). Further: nearly all actives have a fitted effect of over 50% in size. Summed up: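 Real-time viability: cells seeded at 600 per well together with NanoLuc and cell-permeant prosubstrate, compounds added after 5 h incubation. Luminescence tracked at 0, 8, 16, 24, 32 and 40 h of exposure.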
Assay [17] addresses Nuclear receptor subfamily 1 group I member 3 (Homo sapiens) (UniProt Q14994). Description: qHTS assay to identify small molecule antagonists of the constitutive androstane receptor (CAR) signaling pathway (AID 1224838).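 Further: HepG2 cells stably expressing hCAR with CYP2B6 luciferase reporter stimulated by CITCO; nearly all actives have a fitted effect of over 40% in size.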 Summed up: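 Quantitative HTS in double-stable HepG2-CYP2B6-hCAR cells. After 4 h plating, cells get compound (15 concentrations) and CITCO at 50 nM final, incubate 24 h at 37 C, then ONE-Glo luminescence is read.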

The nature of assay [18]: qHTS assay to identify small molecule agonists of the hypoxia (HIF-1) signaling pathway (AID 1224846; active means well fitted activation curve with a large enough effect in the signal ratio in the repeat runs, not every such curve was filed as active; the % refers to the signal ratio). In short, it runs like this:
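Measured by blue/green FRET after loading CCF4-AM: beta-lactamase expressed from a hypoxia response element in ME-180 cells. Test agents were delivered in DMSO and left 17 hrs; cells had been plated 5 hrs earlier in low-serum (0.5% dialyzed FBS) medium.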

A short description of assay [19]: qHTS assay to identify small molecule antagonists of the estrogen related receptor signaling pathway with the pleiotropic PPARgamma coactivator (PGC) from Tox21 10K library (AID 1224841; call rule not given here). Summed up:
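Compound exposure ran 18 hours at 37 C in PGC/ERR cells (2,000/well) that had first rested 6 hours in a 37 C/5% CO2 incubator. Luciferase activity was then detected with One-Glo after a 30-minute room-temperature step.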

Assay [20] is described as follows: qHTS assay to identify small molecule agonists of the hypoxia (HIF-1) signaling pathway - cell viability counter screen (AID 1224844; calls by dose curve; further: nearly all actives have a fitted effect of over 50% in size). Summed up:
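Luminescent ATP content (CellTiter-Glo, 30 min, room temperature) served as the viability measure in HRE-bla ME-180 cells exposed to compounds for 17 hrs in low-serum medium (0.5% dialyzed FBS).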

Luciferin 4-monooxygenase (Photinus pyralis), sequence (P08659 whole entry, looked up): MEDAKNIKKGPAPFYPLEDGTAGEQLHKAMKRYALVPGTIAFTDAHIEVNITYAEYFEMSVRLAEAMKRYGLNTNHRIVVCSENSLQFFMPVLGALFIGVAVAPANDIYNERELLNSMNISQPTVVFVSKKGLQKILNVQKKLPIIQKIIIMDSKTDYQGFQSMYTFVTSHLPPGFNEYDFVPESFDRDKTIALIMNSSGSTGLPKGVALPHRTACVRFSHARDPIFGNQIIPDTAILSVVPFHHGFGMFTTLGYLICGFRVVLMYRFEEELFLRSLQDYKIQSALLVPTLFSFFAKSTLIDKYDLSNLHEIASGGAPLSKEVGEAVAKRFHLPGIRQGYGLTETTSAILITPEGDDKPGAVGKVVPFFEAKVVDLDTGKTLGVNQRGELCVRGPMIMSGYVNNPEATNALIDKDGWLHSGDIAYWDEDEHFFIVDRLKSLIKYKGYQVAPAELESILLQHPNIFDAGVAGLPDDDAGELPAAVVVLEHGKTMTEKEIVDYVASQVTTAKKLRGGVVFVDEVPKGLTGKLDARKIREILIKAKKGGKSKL

As for `CN1[C@@H]2CC[C@H]1CC(OC(=O)C(O)c1ccccc1)C2` (some centres undefined), the Potency entry in assay [1], in assay [2], in [5], in assay [7], in assay [8] and in [9] was “inactive” each time. Further, the Potency result in assay [11], in assay [14] and in [16] was “inactive” in each case. Moreover, the result in [3], in [4], in assay [6], in [10], in [12] and in assay [13] was inactive. Besides, the compound was called inactive in assay [15].
`CC(=O)c1cnccn1`: the Potency result in [1], in assay [2], in assay [17], in assay [5], in [9] and in assay [14] was “inactive” throughout. Moreover, in assay [16], the Potency entry was “inactive”. Moreover, the call in assay [3], in assay [4], in assay [6], in [18], in assay [10] and in assay [13] was inactive. The outcome in assay [15] was inactive.
For `O=CN(CCO)CCO`, the Potency result in assay [1], in [2], in assay [19], in assay [7], in [8] and in assay [20] was “inactive” each time. The Potency result in [9], in assay [11], in [14] and in [16] was “inactive” each time. The outcome in assay [3], in [4], in [6], in assay [18], in [10] and in [12] was inactive. Besides, the call in [13] and in assay [15] was inactive.
On to `NC(=O)N[C@@H](CCC(=O)O)C(=O)O`, for which the Potency entry in [1], in [2], in assay [17], in [5], in [8] and in assay [20] was “inactive” in each case. For the same compound, the Potency entry in [9], in assay [14] and in [16] was “inactive” throughout. In addition, the compound was classed as inactive in assay [3], in [6], in assay [18], in assay [10], in [13] and in assay [15].
Regarding `CCCC(C)C(=O)OCC` (centres undefined), the Potency result in assay [1], in [2], in assay [17], in assay [5], in assay [7] and in [8] was “inactive” throughout. Besides, the Potency result in [20], in [9], in [11], in assay [14] and in assay [16] was “inactive” each time. For the same compound, the outcome in assay [3], in [6], in assay [18], in [10], in assay [12] and in [13] was inactive. In assay [15], the outcome was inactive.
For the compound `O=C1CCCCCCCCCCCCCCO1`, the Potency result in assay [1], in assay [2], in assay [14] and in [16] was “inactive” each time. Besides, the outcome in assay [3], in [4], in assay [6], in assay [18], in assay [10] and in [13] was inactive. The compound was classed as inactive in assay [15].
Turning to `CCOC(=O)C1=NOC(c2ccccc2)(c2ccccc2)C1`, the Potency entry in assay [1], in assay [9], in [14] and in [16] was “inactive” each time. The Potency in assay [2] is 71 µM (active). Besides, the compound was called inactive in assay [3], in assay [4], in assay [6], in assay [18], in [10] and in [13]. Moreover, the result in [15] was inactive.
